Measured values published in ChEMBL document CHEMBL2218924, “A broad activity screen in support of a chemogenomic map for kinase signalling research and drug discovery” (Biochem J, 2013).

Key:
[1] = molecular target: Serine/threonine-protein kinase SIK1 (Homo sapiens) (UniProt P57059); details: at 10 µM
[2] = molecular target: SRSF protein kinase 1 (Homo sapiens) (UniProt Q96SB4); details: at 1 µM
[3] = molecular target: SRSF protein kinase 1 (Homo sapiens) (UniProt Q96SB4); details: at 10 µM
[4] = molecular target: SRSF protein kinase 2 (Homo sapiens) (UniProt P78362); details: at 1 µM
SRSF protein kinase 2 (Homo sapiens), sequence (P78362 whole entry, looked up): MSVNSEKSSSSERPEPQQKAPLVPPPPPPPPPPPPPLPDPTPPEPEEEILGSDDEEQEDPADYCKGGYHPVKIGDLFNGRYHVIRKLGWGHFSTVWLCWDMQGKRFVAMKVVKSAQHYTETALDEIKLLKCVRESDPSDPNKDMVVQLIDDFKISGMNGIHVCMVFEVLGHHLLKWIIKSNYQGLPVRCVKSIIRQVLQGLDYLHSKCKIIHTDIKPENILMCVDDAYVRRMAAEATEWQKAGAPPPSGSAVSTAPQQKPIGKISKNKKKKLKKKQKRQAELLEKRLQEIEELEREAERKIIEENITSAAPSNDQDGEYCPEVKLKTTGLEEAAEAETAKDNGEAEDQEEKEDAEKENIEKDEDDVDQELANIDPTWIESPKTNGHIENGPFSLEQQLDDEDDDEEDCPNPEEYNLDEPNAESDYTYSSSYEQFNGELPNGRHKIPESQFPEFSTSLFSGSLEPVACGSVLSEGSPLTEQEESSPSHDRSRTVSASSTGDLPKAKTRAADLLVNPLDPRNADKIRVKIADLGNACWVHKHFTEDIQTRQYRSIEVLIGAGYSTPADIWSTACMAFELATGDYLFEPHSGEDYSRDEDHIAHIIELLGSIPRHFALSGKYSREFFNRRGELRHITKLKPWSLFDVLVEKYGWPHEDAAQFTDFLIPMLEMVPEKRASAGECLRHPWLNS

[5] = molecular target: SRSF protein kinase 2 (Homo sapiens) (UniProt P78362); details: at 10 µM
[6] = molecular target: Serine/threonine-protein kinase 33 (Homo sapiens) (UniProt Q9BYT3); details: at 1 µM
Serine/threonine-protein kinase 33 (Homo sapiens), sequence (Q9BYT3 whole entry, looked up): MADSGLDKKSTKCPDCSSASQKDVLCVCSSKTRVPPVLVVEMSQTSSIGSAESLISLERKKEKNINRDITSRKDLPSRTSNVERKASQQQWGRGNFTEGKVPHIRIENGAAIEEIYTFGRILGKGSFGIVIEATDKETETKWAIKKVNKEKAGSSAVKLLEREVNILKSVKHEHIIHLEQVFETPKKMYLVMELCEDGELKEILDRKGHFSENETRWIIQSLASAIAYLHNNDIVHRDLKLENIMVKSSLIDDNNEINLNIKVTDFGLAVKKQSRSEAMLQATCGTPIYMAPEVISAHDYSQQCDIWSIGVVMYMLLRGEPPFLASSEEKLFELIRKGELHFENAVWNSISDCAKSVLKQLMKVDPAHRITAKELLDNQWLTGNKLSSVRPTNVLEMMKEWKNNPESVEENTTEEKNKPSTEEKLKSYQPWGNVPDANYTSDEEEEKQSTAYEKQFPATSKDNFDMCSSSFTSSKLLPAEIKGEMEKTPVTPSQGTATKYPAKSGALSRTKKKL

[7] = molecular target: Serine/threonine-protein kinase 33 (Homo sapiens) (UniProt Q9BYT3); details: at 10 µM
[8] = molecular target: Serine/threonine-protein kinase PLK2 (Homo sapiens) (UniProt Q9NYY3); details: at 1 µM
Serine/threonine-protein kinase PLK2 (Homo sapiens), sequence (Q9NYY3 whole entry, looked up): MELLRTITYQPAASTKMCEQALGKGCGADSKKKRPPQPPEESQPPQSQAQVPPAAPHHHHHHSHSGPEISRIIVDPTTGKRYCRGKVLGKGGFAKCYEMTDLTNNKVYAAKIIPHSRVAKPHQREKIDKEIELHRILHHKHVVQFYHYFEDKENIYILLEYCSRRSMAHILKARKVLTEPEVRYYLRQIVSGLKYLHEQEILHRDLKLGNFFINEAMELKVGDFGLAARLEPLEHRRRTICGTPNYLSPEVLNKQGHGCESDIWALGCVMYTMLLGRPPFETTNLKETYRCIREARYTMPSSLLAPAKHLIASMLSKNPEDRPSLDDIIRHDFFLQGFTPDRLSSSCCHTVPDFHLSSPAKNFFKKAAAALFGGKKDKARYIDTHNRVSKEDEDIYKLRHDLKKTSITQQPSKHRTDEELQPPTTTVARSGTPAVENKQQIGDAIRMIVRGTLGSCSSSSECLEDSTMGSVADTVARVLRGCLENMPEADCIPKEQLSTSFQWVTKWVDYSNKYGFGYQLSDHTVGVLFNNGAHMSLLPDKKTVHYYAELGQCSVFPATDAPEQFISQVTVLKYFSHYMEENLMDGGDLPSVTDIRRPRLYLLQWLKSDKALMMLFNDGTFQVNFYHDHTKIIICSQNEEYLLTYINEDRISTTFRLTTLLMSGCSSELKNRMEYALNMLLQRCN

[9] = molecular target: Serine/threonine-protein kinase PLK2 (Homo sapiens) (UniProt Q9NYY3); details: at 10 µM
[10] = molecular target: Tyrosine-protein kinase SYK (Homo sapiens) (UniProt P43405); details: at 1 µM

SRSF protein kinase 1 (Homo sapiens), sequence (Q96SB4 whole entry): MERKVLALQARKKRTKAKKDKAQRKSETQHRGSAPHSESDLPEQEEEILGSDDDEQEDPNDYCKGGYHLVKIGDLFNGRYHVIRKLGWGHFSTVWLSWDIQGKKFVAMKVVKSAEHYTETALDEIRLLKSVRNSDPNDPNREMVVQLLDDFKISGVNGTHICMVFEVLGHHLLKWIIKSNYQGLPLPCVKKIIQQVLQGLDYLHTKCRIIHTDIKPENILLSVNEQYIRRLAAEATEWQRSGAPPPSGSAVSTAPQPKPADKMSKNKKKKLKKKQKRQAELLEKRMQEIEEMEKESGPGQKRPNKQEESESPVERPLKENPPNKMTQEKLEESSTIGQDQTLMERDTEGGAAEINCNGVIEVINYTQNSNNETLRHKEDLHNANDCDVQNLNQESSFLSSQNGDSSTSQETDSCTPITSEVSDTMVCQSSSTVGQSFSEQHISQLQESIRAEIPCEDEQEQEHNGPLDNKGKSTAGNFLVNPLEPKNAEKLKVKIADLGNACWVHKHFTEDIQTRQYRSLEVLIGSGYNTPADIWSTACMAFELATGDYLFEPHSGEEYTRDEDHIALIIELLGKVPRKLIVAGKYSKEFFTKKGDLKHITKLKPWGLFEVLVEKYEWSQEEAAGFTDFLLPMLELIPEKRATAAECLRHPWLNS
Serine/threonine-protein kinase SIK1 (Homo sapiens), sequence (P57059 whole entry): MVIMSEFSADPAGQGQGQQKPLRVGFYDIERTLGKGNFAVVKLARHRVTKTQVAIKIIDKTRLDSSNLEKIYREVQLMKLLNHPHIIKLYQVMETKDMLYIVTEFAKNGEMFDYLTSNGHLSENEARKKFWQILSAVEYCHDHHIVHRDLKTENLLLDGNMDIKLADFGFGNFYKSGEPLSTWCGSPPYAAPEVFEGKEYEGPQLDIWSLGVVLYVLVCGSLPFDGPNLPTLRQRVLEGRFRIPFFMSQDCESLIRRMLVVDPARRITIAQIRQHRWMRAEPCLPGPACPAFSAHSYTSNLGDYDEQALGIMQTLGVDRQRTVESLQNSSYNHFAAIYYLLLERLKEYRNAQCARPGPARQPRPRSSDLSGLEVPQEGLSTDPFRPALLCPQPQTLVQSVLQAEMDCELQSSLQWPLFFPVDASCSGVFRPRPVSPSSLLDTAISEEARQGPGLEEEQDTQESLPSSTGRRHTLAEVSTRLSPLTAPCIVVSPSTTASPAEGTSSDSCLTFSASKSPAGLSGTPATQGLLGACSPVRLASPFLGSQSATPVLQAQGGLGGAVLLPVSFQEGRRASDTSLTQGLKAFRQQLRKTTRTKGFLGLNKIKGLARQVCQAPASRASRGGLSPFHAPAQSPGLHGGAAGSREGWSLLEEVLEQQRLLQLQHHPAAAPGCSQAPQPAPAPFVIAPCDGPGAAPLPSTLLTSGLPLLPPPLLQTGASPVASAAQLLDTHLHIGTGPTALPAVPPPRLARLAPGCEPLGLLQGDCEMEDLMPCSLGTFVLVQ

SMILES	residual activity [1] [%]	residual activity [2] [%]	residual activity [3] [%]	residual activity [4] [%]	residual activity [5] [%]	residual activity [6] [%]	residual activity [7] [%]	residual activity [8] [%]	residual activity [9] [%]	residual activity [10] [%]
c1ccc2c(-c3ccncc3)c[nH]c2c1	85	108	108	89	97	98	93	107	94	
CCN(CC)CCCCN1c2ccccc2Oc2ccc(Cl)cc21	59	101	117	104	82	107	109	109	104	137
Cn1cnc2cc3c(Nc4cccc(Br)c4)ncnc3cc21	9	100	91	94	87	93	95	106	98	129
Cn1nc2c3c(cccc31)C(=O)c1ccccc1-2	64	101	89	100	71	87	74	100	89	96
O=C1NC(=O)c2cc(Nc3ccc(F)cc3)c(Nc3ccc(F)cc3)cc21	0	102	93	96	95	95	101	97	96	118
O=C1Nc2ccccc2/C1=C1/Nc2ccccc2/C1=N\OCCC(O)CO (configuration not stated)	30			80	38	37	7		76	32
COc1ccc(OC)c2c(=S)c3ccccc3[nH]c12		91	88	97	82	94	77	89	91	94
N#Cc1cnc2cnc(NCc3cccnc3)cc2c1Nc1ccc(F)c(Cl)c1	97	100	78	102	76	99	77	101	101	2
N#CCCc1ccc2c(c1)-c1[nH]c3ccc([N+](=O)[O-])cc3c1CC(=O)N2						100	52			56
Cc1cncc2cccc(S(=O)(=O)N3CCCN(C(=O)CN)C[C@H]3C)c12	90			94	94				93	
Cn1cc(/C=C2\C(=O)Nc3ccc(S(N)(=O)=O)cc32)c2ccccc21	11	39	13	36	13	22	10	94	65	38
N#CC(C#N)=C(N)/C(C#N)=C/c1ccc(O)cc1	75	100	95			97	97		63	116
COc1cccc(-c2cc(=O)c3ccccc3o2)c1N	124	104	109	104	88	100	97	108	104	104
COc1cc2ncnc(Nc3ccc(NC(=O)c4ccccc4)cc3)c2cc1OC	18			107	103	109	108		85	
Oc1n[nH]c2nnc(-c3c(-c4ccccc4)nn4ccccc34)cc12	89	97	96	101	98	95	86	97	99	106
CO[C@H]1C[C@@H]2CC[C@@H](C)[C@@](O)(O2)C(=O)C(=O)N2CCCC[C@H]2C(=O)O[C@H]([C@H](C)C[C@@H]2CC[C@@H](O)[C@H](OC)C2)CC(=O)[C@H](C)/C=C(\C)[C@@H](O)[C@@H](OC)C(=O)[C@H](C)C[C@H](C)/C=C/C=C/C=C/1C	81	103	108	99	92	92	107	104	103	106
c1ccc(-c2n[nH]c3c2oc2ccccc23)cc1	8			98	89	94	81	94	89	115
Cc1cccc(-c2[nH]c(C(C)(C)C)nc2-c2ccc3c(c2)OCO3)n1	62			106	98	93		105	100	
CNc1cc2c(Nc3cccc(Br)c3)ncnc2cn1	57	93	97	98	92	96	93	106	89	117

SMILES	residual activity [1] [%]	residual activity [2] [%]	residual activity [3] [%]	residual activity [4] [%]	residual activity [5] [%]	residual activity [6] [%]	residual activity [7] [%]	residual activity [8] [%]	residual activity [9] [%]	residual activity [10] [%]
C[C@@H](N)[C@H]1CC[C@H](C(=O)Nc2ccncc2)CC1	115	95	103	103	113	106		100	101	110
CCN(CC)C(=O)c1ccc(Nc2nc(OCC3CCCCC3)c3nc[nH]c3n2)cc1	4		43	74	31	82	18			64
O=C1Nc2ccc(Br)cc2/C1=C\c1cc2c([nH]1)CCCC2	107							105	99	123
O=C1c2ccccc2-[n+]2ccc3c([nH]c4ccccc43)c21	104	90	93	101	87	86	86	95	101	93
O=c1c2ccccc2[nH]c(=S)n1CCN1CCC(=C(c2ccc(F)cc2)c2ccc(F)cc2)CC1	80	81	81	108	97	103	99	113	101	125
CC(=O)c1ccc(N2CCOCC2)cc1O	5	98		98	95	92	105	103	98	129
O=C(Nc1cccc(Nc2nccc(Nc3cccc(C(F)(F)F)c3)n2)c1)C1CC1	50	107	87	96	90	102	89	102	73	79
COc1ccc(S(=O)(=O)N(CCO)c2ccccc2CN(C)C/C=C/c2ccc(Cl)cc2)cc1	79	117	96	105	81	93	91		99	97
O=C1Nc2cc(Br)ccc2/C1=C1/Nc2ccccc2/C1=N\O	8	98	84	88	70	73	72	97	96	70
COc1cc2ncc(-c3ccccc3)nc2cc1OC					90					
CN(C)CCCn1cc(C2=C(c3c[nH]c4ccccc34)C(=O)NC2=O)c2ccccc21	11	130	63		57	79	24	113	88	120
Nc1n[nH]c2nnc(-c3c(-c4ccccc4)nn4ccccc34)cc12	63	92	69	100	83	96	86	99	96	92
CN(C)c1ccc(/C=C2\C(=O)Nc3ccccc32)cc1	88	97	101	108	85		78	106	98	123
O=C(O)c1ccc2c3c1cccc3c(=O)n1c3ccccc3nc21	83	78	21	91	33	99	59	100	94	100
Cc1nc(-c2ccccc2)c(-c2ccncc2)o1	100	111	109	98	81	103	102	108	104	112
Cc1cc(Nc2nc(-c3ccccc3)nc3ccccc23)n[nH]1	10	73	15	67	17	77	24		56	16
CCOc1cc2ncnc(Nc3cccc(Br)c3)c2cc1OCC	102	83	91	102	91		92	99	88	111
c1ccc(-c2n[nH]cc2-c2ccnc3ccccc23)nc1	104	106	108		87	97	94	102	96	
Cc1cc2ncc(-c3ccccc3)nc2cc1C	110	108	97	104	102	100	98	101	106	125
